Assays:
Assay in all cases: PBM binding z-score (relative to random genomic background probes); higher = stronger binding; sequences stand for … in GC…GCGATTGACAGCGTAGAATGAAGG
[1] = tested on: FXR:RXRa (NR concentration 270 nM, RXRa partner concentration 90 nM)
Method in brief: (§1)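 The probes on custom Agilent 4×180K protein-binding microarrays were double-stranded, with 34-nt variable regions bearing direct-repeat seeds, single-nucleotide variants, half-site ablations and random human genomic background sequences. Incubation lasted 1 h with ligand-free nuclear receptor dimers in PBS pH 7.4, 2% milk, 0.02% Triton X-100, 1 mM DTT, 0.2 mg/mL BSA and 0.4 mg/ml salmon testes DNA. Antibodies against each partner (one per run) detected bound dimers, and fluorescence scans were regression-normalized. Binding z-scores take the random background probes as reference.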

[2] = tested on: LXRa:RXRa (NR concentration 270 nM, RXRa partner concentration 90 nM)
Method in brief: as §1

[3] = tested on: LXRa homodimer (NR concentration 270 nM)
Method in brief: as §1

[4] = tested on: LXRb:RXRa (NR concentration 270 nM, RXRa partner concentration 90 nM)
Method in brief: as §1

[5] = tested on: LXRb homodimer (NR concentration 270 nM)
Method in brief: as §1

[6] = tested on: PPARa:RXRa (NR concentration 270 nM, RXRa partner concentration 90 nM)
Method in brief: as §1

[7] = tested on: PPARg:RXRa (NR concentration 180 nM, RXRa partner concentration 90 nM)
Method in brief: as §1

[8] = tested on: PPARg:RXRa 270nM:90nM, anti-RXR (NR concentration 270 nM, RXRa partner concentration 90 nM)
Method in brief: as §1

[9] = tested on: PPARg:RXRa 30nM:10nM, anti-RXR (NR concentration 30 nM, RXRa partner concentration 10 nM)
Method in brief: as §1

[10] = tested on: PPARg:RXRa 90nM:30nM, anti-RXR (NR concentration 90 nM, RXRa partner concentration 30 nM)
Method in brief: as §1

[11] = tested on: PPARg:RXRa DBDmut IVT, anti-RXR (DBD mutation: RXRa K156A/R161A, NR concentration 270 nM, RXRa partner concentration 90 nM)
Method in brief: as §1

[12] = tested on: PPARg:RXRa IVT, anti-PPARg (NR concentration 270 nM, RXRa partner concentration 90 nM)
Method in brief: as §1

[13] = tested on: PPARg DBDmut:RXRa IVT, anti-PPARg (DBD mutation: PPARg1 K132A/R137A, NR concentration 270 nM, RXRa partner concentration 90 nM)
Method in brief: as §1

[14] = tested on: PPARg DBDmut IVT, anti-PPARg (DBD mutation: PPARg1 K132A/R137A, NR concentration 270 nM)
Method in brief: as §1

[15] = tested on: PPARg homodimer (NR concentration 180 nM)
Method in brief: as §1

[16] = tested on: PXR:RXRa (NR concentration 270 nM, RXRa partner concentration 90 nM)
Method in brief: as §1

[17] = tested on: PXR homodimer (NR concentration 270 nM)
Method in brief: as §1

[18] = tested on: RARa:RXR (NR concentration 270 nM, RXRa partner concentration 90 nM)
Method in brief: as §1

[19] = tested on: RARa homodimer (NR concentration 270 nM)
Method in brief: as §1

[20] = tested on: RARb:RXRa (NR concentration 270 nM, RXRa partner concentration 90 nM)
Method in brief: as §1

Sequence: CCGACTGGGGCAGAAAGGTTACCACACCATCCGG
- PBM binding z-score [1]: 0.286
- PBM binding z-score [2]: 0.428
- PBM binding z-score [3]: 0.0458
- PBM binding z-score [4]: 0.833
- PBM binding z-score [5]: -1.17
- PBM binding z-score [6]: 2.21
- PBM binding z-score [7]: 1.74
- PBM binding z-score [8]: 2.66
- PBM binding z-score [9]: 0.555
- PBM binding z-score [10]: 2.13
- PBM binding z-score [11]: 1.83
- PBM binding z-score [12]: 1.76
- PBM binding z-score [13]: -0.724
- PBM binding z-score [14]: -0.799
- PBM binding z-score [15]: 0.71
- PBM binding z-score [16]: 0.929
- PBM binding z-score [17]: -0.219
- PBM binding z-score [18]: 1.85
- PBM binding z-score [19]: 0.0999
- PBM binding z-score [20]: 1.92

Sequence: AGAATGAGGTTACCAAAGATCACGGAAACGCTTG
- PBM binding z-score [1]: 2.28
- PBM binding z-score [2]: 6.94
- PBM binding z-score [3]: 0.129
- PBM binding z-score [4]: 3.82
- PBM binding z-score [5]: -0.202
- PBM binding z-score [6]: 3.5
- PBM binding z-score [7]: 2.79
- PBM binding z-score [8]: 2.7
- PBM binding z-score [9]: 0.915
- PBM binding z-score [10]: 2.03
- PBM binding z-score [11]: 3.7
- PBM binding z-score [12]: 3.26
- PBM binding z-score [13]: 1.1
- PBM binding z-score [14]: 0.644
- PBM binding z-score [15]: 0.807
- PBM binding z-score [16]: 2.1
- PBM binding z-score [17]: -0.253
- PBM binding z-score [18]: 2.3
- PBM binding z-score [19]: 0.0214
- PBM binding z-score [20]: 2.15

Sequence: CGTCCAAGGTCAATGCTAGGTCAGTGTAAGCATT
- PBM binding z-score [1]: 6.38
- PBM binding z-score [2]: 5.59
- PBM binding z-score [3]: 2.58
- PBM binding z-score [4]: 4.11
- PBM binding z-score [5]: 0.681
- PBM binding z-score [6]: 5
- PBM binding z-score [7]: 3.55
- PBM binding z-score [8]: 4.67
- PBM binding z-score [9]: 1.23
- PBM binding z-score [10]: 2.97
- PBM binding z-score [11]: 3.19
- PBM binding z-score [12]: 3.97
- PBM binding z-score [13]: 0.641
- PBM binding z-score [14]: -0.396
- PBM binding z-score [15]: 6.64
- PBM binding z-score [16]: 4.83
- PBM binding z-score [17]: 2.1
- PBM binding z-score [18]: 5.95
- PBM binding z-score [19]: 1.32
- PBM binding z-score [20]: 5.13

Sequence: TAGCCTTGGTCATTGGGCCAGTATAGTACGCATC
- PBM binding z-score [1]: -0.646
- PBM binding z-score [2]: -0.599
- PBM binding z-score [3]: -0.698
- PBM binding z-score [4]: -0.456
- PBM binding z-score [5]: -0.537
- PBM binding z-score [6]: -0.217
- PBM binding z-score [7]: 0.338
- PBM binding z-score [8]: 0.117
- PBM binding z-score [9]: -0.34
- PBM binding z-score [10]: -0.429
- PBM binding z-score [11]: -0.486
- PBM binding z-score [12]: 0.545
- PBM binding z-score [13]: -0.509
- PBM binding z-score [14]: -0.603
- PBM binding z-score [15]: -0.625
- PBM binding z-score [16]: -0.515
- PBM binding z-score [17]: -0.596
- PBM binding z-score [18]: -0.324
- PBM binding z-score [19]: -0.586
- PBM binding z-score [20]: 0.69

Sequence: TCGAGTAGGTTACCAATGGGGCAGTCAGCTTTCT
- PBM binding z-score [1]: 0.254
- PBM binding z-score [2]: 0.465
- PBM binding z-score [3]: -0.934
- PBM binding z-score [4]: 0.266
- PBM binding z-score [5]: -0.413
- PBM binding z-score [6]: 1.05
- PBM binding z-score [7]: 0.211
- PBM binding z-score [8]: 1.04
- PBM binding z-score [9]: 1.06
- PBM binding z-score [10]: 0.984
- PBM binding z-score [11]: 3.11
- PBM binding z-score [12]: 2.43
- PBM binding z-score [13]: -0.721
- PBM binding z-score [14]: -1.01
- PBM binding z-score [15]: -0.432
- PBM binding z-score [16]: -0.103
- PBM binding z-score [17]: -1.34
- PBM binding z-score [18]: 0.0626
- PBM binding z-score [19]: -1.21
- PBM binding z-score [20]: 0.908

Sequence: ATCTCTAGGTAAAGATAGATCAGTGAATGCAAAT
- PBM binding z-score [1]: 0.447
- PBM binding z-score [2]: 0.581
- PBM binding z-score [3]: 0.166
- PBM binding z-score [4]: 0.000708
- PBM binding z-score [5]: 0.387
- PBM binding z-score [6]: 0.00369
- PBM binding z-score [7]: 0.763
- PBM binding z-score [8]: 0.278
- PBM binding z-score [9]: 0.36
- PBM binding z-score [10]: 0.457
- PBM binding z-score [11]: 1.89
- PBM binding z-score [12]: 1.61
- PBM binding z-score [13]: 0.429
- PBM binding z-score [14]: 1.24
- PBM binding z-score [15]: -0.283
- PBM binding z-score [16]: -0.396
- PBM binding z-score [17]: 0.0363
- PBM binding z-score [18]: -0.0575
- PBM binding z-score [19]: 1.14
- PBM binding z-score [20]: -0.27

Sequence: GCTCGGAGGACAATGTCAGAGCTTTGTCCGTAGA
- PBM binding z-score [1]: -0.623
- PBM binding z-score [2]: -0.613
- PBM binding z-score [3]: -0.612
- PBM binding z-score [4]: -0.519
- PBM binding z-score [5]: -0.999
- PBM binding z-score [6]: -0.586
- PBM binding z-score [7]: -0.765
- PBM binding z-score [8]: -0.898
- PBM binding z-score [9]: -1.25
- PBM binding z-score [10]: -1.01
- PBM binding z-score [11]: -0.596
- PBM binding z-score [12]: -0.513
- PBM binding z-score [13]: -1.4
- PBM binding z-score [14]: -0.198
- PBM binding z-score [15]: -1.02
- PBM binding z-score [16]: -0.494
- PBM binding z-score [17]: -0.648
- PBM binding z-score [18]: -0.772
- PBM binding z-score [19]: -1.31
- PBM binding z-score [20]: 0.788

Reference: the supplement of paper PMC6555819
